Source: PubChem BioAssay (NCI)
This is part of a sample that, as a whole, favours compounds with a hit. Of some 83,000 tested, about 20% had one in any assay.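 The test compound was applied at a single concentration to cells in 96-well plates for 48 hours, and percent growth was recorded.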 The source made the active and inactive calls. The calls were made as follows: active = growth percent below 10; inactive = the rest.

System: MDA-MB-468 breast
Assay: NCI-60 one-dose screen, 48 h (100 = growth as untreated, 0 = no growth, -100 = all killed)
Details: 10 µM unless noted

Compound	growth
Cc1cc[c-]cc1.Fc1c[c-]c(-c2ccccn2)c(F)c1.N#CCC[PH+](CCC#N)c1ccccc1.[Pt+2]	37% (inactive)
O=CN1N=C(c2ccc3c(c2)OCO3)CC1c1sc(N(CCCl)CCCl)nc1Cl (centres undefined)	90.9% (inactive)
CC(C)(NC(=O)O[C@@H]1CN2CCC1CC2)c1csc(-c2ccc(F)cc2)n1	85.2% (inactive)
O=C1NC(=O)C(=Cc2cn(CCCCCCn3c4ccccc4c(=O)c4ccccc43)c3ccccc23)C(=O)N1	-26% (active)
